# Results published in the supplement of paper PMC4466140.
# Experiments:
# Assay in all cases: SPOT peptide array binding signal intensity (averaged, normalized) (arbitrary units (background-subtracted, floor 0; scale differs between SH3 domains)); higher = stronger binding of the SH3 domain to the peptide
# [1] = molecular target: AgAbp1
# In short: (§1)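 GST-SH3 fusions from four yeast species, purified on glutathione Sepharose, were incubated at 10 μg/ml overnight at 4°C on membranes of synthetic 15-mer peptides in which cysteines were replaced with serines. Binding signal is the normalized, background-subtracted spot intensity averaged over replicates, in domain-specific arbitrary units.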
# [2] = molecular target: AgBbc1
# In short: as §1
# [3] = molecular target: AgBem1-D1
# In short: as §1
# [4] = molecular target: AgBzz1-D1
# In short: as §1
# [5] = molecular target: AgBzz1-D2
# In short: as §1
# [6] = molecular target: AgCyk3
# In short: as §1
# [7] = molecular target: AgFus1
# In short: as §1
# [8] = molecular target: AgHof1
# In short: as §1
# [9] = molecular target: AgHse1
# In short: as §1
# [10] = molecular target: AgLsb1
# In short: as §1
# [11] = molecular target: AgLsb4
# In short: as §1
# [12] = molecular target: AgMyo5
# In short: as §1
# [13] = molecular target: AgNbp2
# In short: as §1
# [14] = molecular target: AgRvs167
# In short: as §1
# [15] = molecular target: AgSho1
# In short: as §1
# [16] = molecular target: AgSla1-D1-D2
# In short: as §1
# [17] = molecular target: AgSla1-D3
# In short: as §1
# [18] = molecular target: CaAbp1-D1
# In short: as §1
# [19] = molecular target: CaAbp1-D2
# In short: as §1
# [20] = molecular target: CaBbc1
# In short: as §1
# [21] = molecular target: CaBem1-D1
# In short: as §1
# [22] = molecular target: CaBzz1-D1
# In short: as §1
# [23] = molecular target: CaBzz1-D2
# In short: as §1
# [24] = molecular target: CaCyk3
# In short: as §1
# [25] = molecular target: CaFus1
# In short: as §1
# [26] = molecular target: CaHof1
# In short: as §1
# [27] = molecular target: CaHse1
# In short: as §1
# [28] = molecular target: CaLsb1
# In short: as §1
# [29] = molecular target: CaLsb4
# In short: as §1
# [30] = molecular target: CaMyo5
# In short: as §1
# [31] = molecular target: CaNbp2
# In short: as §1
# [32] = molecular target: CaRvs167
# In short: as §1
# [33] = molecular target: CaRvs167-3
# In short: as §1
# [34] = molecular target: CaSho1
# In short: as §1
# [35] = molecular target: CaSla1-D1-D2
# In short: as §1
# [36] = molecular target: CaSla1-D3
# In short: as §1
# [37] = molecular target: ScAbp1
# In short: as §1
# [38] = molecular target: ScBbc1
# In short: as §1
# [39] = molecular target: ScBem1-D1
# In short: as §1
# [40] = molecular target: ScBzz1-D1
# In short: as §1
# [41] = molecular target: ScBzz1-D2
# In short: as §1
# [42] = molecular target: ScCyk3
# In short: as §1
# [43] = molecular target: ScFus1
# In short: as §1
# [44] = molecular target: ScHof1
# In short: as §1
# [45] = molecular target: ScHse1
# In short: as §1
# [46] = molecular target: ScLsb1
# In short: as §1
# [47] = molecular target: ScLsb2
# In short: as §1
# [48] = molecular target: ScLsb3
# In short: as §1
# [49] = molecular target: ScLsb4
# In short: as §1
# [50] = molecular target: ScMyo3
# In short: as §1
# [51] = molecular target: ScMyo5
# In short: as §1
# [52] = molecular target: ScNbp2
# In short: as §1
# [53] = molecular target: ScPex13
# In short: as §1
# [54] = molecular target: ScRvs167
# In short: as §1
# [55] = molecular target: ScSho1
# In short: as §1
# [56] = molecular target: ScSla1-D1-D2
# In short: as §1
# [57] = molecular target: ScSla1-D3
# In short: as §1
# [58] = molecular target: SpAbp1-D1
# In short: as §1
# [59] = molecular target: SpBbc1
# In short: as §1
# [60] = molecular target: SpBzz1-D1
# In short: as §1
# [61] = molecular target: SpBzz1-D2
# In short: as §1
# [62] = molecular target: SpCyk3
# In short: as §1
# [63] = molecular target: SpHof1
# In short: as §1
# [64] = molecular target: SpHof1-2
# In short: as §1
# [65] = molecular target: SpHof1-3
# In short: as §1
# [66] = molecular target: SpHse1
# In short: as §1
# [67] = molecular target: SpLsb1
# In short: as §1
# [68] = molecular target: SpLsb4
# In short: as §1
# [69] = molecular target: SpMyo1
# In short: as §1
# [70] = molecular target: SpNbp2
# In short: as §1
# [71] = molecular target: SpPex13
# In short: as §1
# [72] = molecular target: SpRvs167
# In short: as §1
# [73] = molecular target: SpSla1-D1-D2
# In short: as §1
# [74] = molecular target: SpSla1-D3
# In short: as §1
binder,measurement,setting,value
QHQQRQPKRPKRYSL,SPOT peptide array binding signal intensity,[1],147
same,SPOT peptide array binding signal intensity,[2],293
same,SPOT peptide array binding signal intensity,[3],112
same,SPOT peptide array binding signal intensity,[4],55.5
same,SPOT peptide array binding signal intensity,[5],19
same,SPOT peptide array binding signal intensity,[6],11
same,SPOT peptide array binding signal intensity,[7],98.5
same,SPOT peptide array binding signal intensity,[8],34.5
same,SPOT peptide array binding signal intensity,[9],353
same,SPOT peptide array binding signal intensity,[10],15
same,SPOT peptide array binding signal intensity,[11],151
same,SPOT peptide array binding signal intensity,[12],1.5
same,SPOT peptide array binding signal intensity,[13],654
same,SPOT peptide array binding signal intensity,[14],6
same,SPOT peptide array binding signal intensity,[15],12
same,SPOT peptide array binding signal intensity,[16],288
same,SPOT peptide array binding signal intensity,[17],3.5
same,SPOT peptide array binding signal intensity,[18],1050
same,SPOT peptide array binding signal intensity,[19],639
same,SPOT peptide array binding signal intensity,[20],792
same,SPOT peptide array binding signal intensity,[21],20
same,SPOT peptide array binding signal intensity,[22],59
same,SPOT peptide array binding signal intensity,[23],94
same,SPOT peptide array binding signal intensity,[24],211
same,SPOT peptide array binding signal intensity,[25],126
same,SPOT peptide array binding signal intensity,[26],2
same,SPOT peptide array binding signal intensity,[27],175
same,SPOT peptide array binding signal intensity,[28],2.5
same,SPOT peptide array binding signal intensity,[29],1810
same,SPOT peptide array binding signal intensity,[30],12
same,SPOT peptide array binding signal intensity,[31],492
same,SPOT peptide array binding signal intensity,[32],18.5
same,SPOT peptide array binding signal intensity,[33],38.2
same,SPOT peptide array binding signal intensity,[34],56.5
same,SPOT peptide array binding signal intensity,[35],558
same,SPOT peptide array binding signal intensity,[36],26.2
same,SPOT peptide array binding signal intensity,[37],43
same,SPOT peptide array binding signal intensity,[38],251
same,SPOT peptide array binding signal intensity,[39],14
same,SPOT peptide array binding signal intensity,[40],9
same,SPOT peptide array binding signal intensity,[41],12
same,SPOT peptide array binding signal intensity,[42],216
same,SPOT peptide array binding signal intensity,[43],54.5
same,SPOT peptide array binding signal intensity,[44],≤ 0
same,SPOT peptide array binding signal intensity,[45],409
same,SPOT peptide array binding signal intensity,[46],25.8
same,SPOT peptide array binding signal intensity,[47],45
same,SPOT peptide array binding signal intensity,[48],1410
same,SPOT peptide array binding signal intensity,[49],140
same,SPOT peptide array binding signal intensity,[50],4.25
same,SPOT peptide array binding signal intensity,[51],7.75
same,SPOT peptide array binding signal intensity,[52],620
same,SPOT peptide array binding signal intensity,[53],88.8
same,SPOT peptide array binding signal intensity,[54],129
same,SPOT peptide array binding signal intensity,[55],196
same,SPOT peptide array binding signal intensity,[56],372
same,SPOT peptide array binding signal intensity,[57],22.2
same,SPOT peptide array binding signal intensity,[58],426
same,SPOT peptide array binding signal intensity,[59],31
same,SPOT peptide array binding signal intensity,[60],250
same,SPOT peptide array binding signal intensity,[61],1.5
same,SPOT peptide array binding signal intensity,[62],10.5
same,SPOT peptide array binding signal intensity,[63],81
same,SPOT peptide array binding signal intensity,[64],18.8
same,SPOT peptide array binding signal intensity,[65],169
same,SPOT peptide array binding signal intensity,[66],75.2
same,SPOT peptide array binding signal intensity,[67],73.8
same,SPOT peptide array binding signal intensity,[68],2350
same,SPOT peptide array binding signal intensity,[69],7.75
same,SPOT peptide array binding signal intensity,[70],267
same,SPOT peptide array binding signal intensity,[71],12
same,SPOT peptide array binding signal intensity,[72],26.8
same,SPOT peptide array binding signal intensity,[73],≤ 0
same,SPOT peptide array binding signal intensity,[74],6
ISRRRLPVIMHRLKM,SPOT peptide array binding signal intensity,[1],138
same,SPOT peptide array binding signal intensity,[2],16.2
same,SPOT peptide array binding signal intensity,[3],66
same,SPOT peptide array binding signal intensity,[4],49.5
same,SPOT peptide array binding signal intensity,[5],14
same,SPOT peptide array binding signal intensity,[6],1
same,SPOT peptide array binding signal intensity,[7],423
same,SPOT peptide array binding signal intensity,[8],6.5
same,SPOT peptide array binding signal intensity,[9],1310
same,SPOT peptide array binding signal intensity,[10],2.75
same,SPOT peptide array binding signal intensity,[11],40
same,SPOT peptide array binding signal intensity,[12],0.25
same,SPOT peptide array binding signal intensity,[13],303
same,SPOT peptide array binding signal intensity,[14],16.5
same,SPOT peptide array binding signal intensity,[15],240
same,SPOT peptide array binding signal intensity,[16],158
same,SPOT peptide array binding signal intensity,[17],9.5
same,SPOT peptide array binding signal intensity,[18],617
same,SPOT peptide array binding signal intensity,[19],645
same,SPOT peptide array binding signal intensity,[20],142
same,SPOT peptide array binding signal intensity,[21],102
same,SPOT peptide array binding signal intensity,[22],49
same,SPOT peptide array binding signal intensity,[23],42.5
same,SPOT peptide array binding signal intensity,[24],36
same,SPOT peptide array binding signal intensity,[25],542
same,SPOT peptide array binding signal intensity,[26],1
same,SPOT peptide array binding signal intensity,[27],61
same,SPOT peptide array binding signal intensity,[28],≤ 0
same,SPOT peptide array binding signal intensity,[29],177
same,SPOT peptide array binding signal intensity,[30],0.5
